# Most compounds without a hit are left out; they make up all but 1.5% or so of the library.
# F-actin modifier – cytoskeleton assembly modification. actives 0.18% (n = 91,000). inhibition, % at 2 µM. HUVEC TNFa F-actin phalloidin imaging, high content;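 active = inhibition above the batch mean plus 3 SD and confirmed as a hit by visual image inspection, cut at about 30% in these data, passing the limit was not always enough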
# Measles CPE – protection of cells from measles virus; Measles virus-infected cells, CPE protection, absorbance; protection (pct of control), % at 4 µM; actives 1.5% (n = 140,000); in the data active = protection mostly above about 24%, no sharp cut-off; inactive = mostly below about 26%
# * = called active by the depositor; x = no result given.
SMILES,F-actin modifier,Measles CPE
O=C(c1cn[nH]c1)c1cc(F)ccc1O,-2,42*
O=C(NCc1ccco1)c1cc(-c2ccco2)on1,-6,85*
CCCCNc1c(NC(C)=O)c(=O)oc2ccccc12,x,6
Cc1ccc2nc(C3CCN(S(=O)(=O)c4ccc5ccccc5c4)CC3)[nH]c2c1,4,24
CC1(c2ccccc2)NC(=O)N(Cc2ccc([N+](=O)[O-])cc2)C1=O (stereo unspecified),x,53*
O=C(O)CC/C(=C\c1cc([N+](=O)[O-])ccc1Cl)c1nc2ccccc2s1,x,13
Cc1cc(NC(=O)CSc2nc(C3CCCCC3)nc3ccccc23)no1,3,16
COCCSc1ccccc1C(=O)Nc1cc(C)ccn1,x,4
COc1ccc(/C=N/Nc2ccccc2)cc1Cn1nc(C)c([N+](=O)[O-])c1C,4,22
Nc1ccc2nc(-c3ccccc3)[nH]c2c1,4,57*
COc1ccc(NS(=O)(=O)c2ccc(O)c(C(=O)OCC(=O)Nc3ccc4c(c3)OCCO4)c2)cc1,x,6
O=C(COc1ccc(C(F)(F)F)cc1[N+](=O)[O-])Nc1cccc(C(F)(F)F)c1,x,50*
O=C(NCCCc1ccccc1)c1ccccc1O,16,2
Cc1ccc(S(=O)(=O)N(CC(=O)N2CCOCC2)C2CCCCC2)cc1,-7,17*
COc1ccc(C(=O)Cc2ccc(OC)c(OC)c2)c(OC)c1,7,61*
CN(C)c1ccc(/C=N/NC(=O)CN2CCN(c3ccc(F)cc3)CC2)cc1,x,4
COc1ccc(-c2nc(N3CCOCC3)nc3n[nH]c(N)c23)cc1,x,28*
Cc1cc2oc(=O)cc(CN3CCOCC3)c2cc1C,-3,6
CCOc1ccc(S(=O)(=O)NCCC(=O)OCN2C(=O)c3ccccc3C2=O)cc1,-19,10
Cc1cc(C)c(-c2csc(NC(=O)c3n[nH]c(=O)c4ccccc34)n2)c(C)c1,x,62*
CCOc1ccccc1Nc1nnc(C)c(=O)[nH]1,-8,60*
COc1ccc(CNC(=O)CSc2nnc3c(Cl)cc(C(F)(F)F)cn23)cc1OC,x,16
O=C(CCCN1C(=O)c2ccccc2C1=O)Nc1sc2c(c1C(=O)NCc1ccco1)CCC2,-3,2
COc1cc(NC(=O)COC(=O)C2CC2)c(C)cc1[N+](=O)[O-],x,26
COc1cc(NC(=O)CN2CCC(Cc3ccccc3)CC2)c(C)cc1[N+](=O)[O-],x,70*
SMILES,F-actin modifier,Measles CPE
Nc1ccc2nc(-c3ccc(N)c(Cl)c3)[nH]c2c1,46*,20
Cc1nc(-c2c(C(F)(F)F)noc2-c2ccc(O)cc2O)cs1,-12,4
COc1ccc(-c2ncccc2OC(=O)C23CC4CC(CC(C4)C2)C3)cc1,x,29
COC(=O)c1ccc(NC(=O)CN(Cc2ccc(Cl)cc2)S(C)(=O)=O)cc1,6,10
CC1=[N+]([O-])C(C)(C)C(c2ccc(Br)cc2)=[N+]1[O-],x,14
CC(NC(=O)OCc1ccccc1)C(=O)Oc1cc2oc(=O)cc(-c3ccccc3)c2cc1Cl (stereo unspecified),x,29*
CC(C)(C)[C@]1(O)CCN2C[C@H]3c4ccccc4CCc4cccc(c43)[C@@H]2C1,x,11
COc1ccc(CC(=O)NCc2nnc(SCc3ccc(C)cc3)n2C)cc1,x,6
Cc1noc(C)c1S(=O)(=O)NCCCN1CCN(Cc2ccccc2)CC1,-17,30*
Cc1ccc(S(=O)(=O)N(C)C)cc1NC(=O)CN1C(=O)NC2(CCCc3ccccc32)C1=O (stereo unspecified),x,6
Cc1nn(-c2ccccc2)c(C)c1/C=N/NC(=O)CSc1nnc(SCc2ccc(Cl)cc2)s1,x,6
Cc1[nH]c2ccc(Br)cc2c(=O)c1CN1CCCCC1,-31,18
CC1CCCCN1C(=O)c1cc(-c2ccc(Cl)c(Cl)c2)on1 (stereo unspecified),68,46*
O=C(/C(=C\c1ccccc1)c1nc2ccccc2[nH]1)c1ccc(Cl)cc1,x,3
O=C(NCc1ccc2c(c1)OCO2)c1ccc(-n2cnnn2)cc1,10,20
O=C(NCc1ccco1)c1ccc2c(=O)n(Cc3ccco3)c(SCC(=O)N3CCCC3)nc2c1,-14,2
O=C(NCc1ccccc1)c1cc(-c2ccco2)on1,5,2
COc1ccccc1Nc1nnc(C)c(=O)[nH]1,x,17
O=C(NCc1ccccn1)c1cccc(NS(=O)(=O)c2ccccc2F)c1,x,28
COc1cc(COc2ccc3c(C)c(Cc4ccccc4)c(=O)oc3c2)cc(OC)c1OC,3,16
CC12CCC(C(=O)NCc3ccccc3)(OC1=O)C2(C)C (stereo unspecified),-7,4
Nc1nc(-c2ccccc2)nc2sc3c(c12)CCCC3,x,5
Cc1nnc(N(C)C(=O)c2ccccn2)s1,-2,53*
COc1cccc(C2CC(c3c(-c4ccccc4)c4cc(Cl)ccc4[nH]c3=O)=NN2S(C)(=O)=O)c1OC (stereo unspecified),-2,68*
CCC(=O)Nc1ccc2nc(C3CC3)n(Cc3ccccc3)c(=O)c2c1,-1,10
SMILES,F-actin modifier,Measles CPE
COC(=O)C(C)Sc1ncnc2c1c(-c1ccccc1)cn2-c1ccc(OC)cc1 (stereo unspecified),x,3
CCCCC1(CC(=O)OC)C(=O)N(c2ccccc2)N(c2ccccc2)C1=O,x,3
CC1=C(C(=O)OC(C)C)C(c2cn(-c3ccccc3)nc2-c2cccs2)NC(=O)N1 (stereo unspecified),x,12
On1nnc2ccc3ccccc3c21,x,11
COc1ccc(NC(=O)c2cncc(Br)c2)cc1S(=O)(=O)N1CCCCC1,x,7
Nc1ccc2c3c(cccc13)CC2,51*,3
O=C(O)c1ccc(CSc2nnnn2C2CCCCC2)cc1,-6,30*
O=c1oc2ccccc2c2c1ncn2C1CCCCC1,-14,38*
O=C(NCCN1C(=O)S/C(=C\c2ccccc2)C1=O)c1cc(S(=O)(=O)N2CCOCC2)c(Cl)cc1Cl,x,1
CCN(CC)CCCNC(=O)c1cc2c(=O)n(C)c3ccccc3c2n1C,-6,4
O=c1c2c3c(sc2nc2n1CCCC2)CCC3,11,36*
COc1ccccc1C(=O)NCCCNc1ccc([N+](=O)[O-])cc1,x,27*
Cc1cccc(N2CCN(C(=O)c3ccc(Cl)c(S(=O)(=O)N4CCc5ccccc5C4)c3)CC2)c1C,x,18
CC(C)=NOc1nc(N(C)C)nc(N(C)C)n1,x,5
Clc1ccc(-n2nnnc2CN2CCOCC2)cc1,28,14
O=C(CSc1ccccc1)NCCSCc1ccccc1,x,10
C[C@]12C=CC(=O)C=C1CCC1C3CC[C@](O)(C(=O)CO)[C@@]3(C)CC3OC312 (stereo partly specified),x,42*
CNC(=O)NC(=O)C(C)OC(=O)c1cc2c(s1)CCCCC2 (stereo unspecified),x,29*
CC(=O)OCC(=O)[C@@]1(O)CC[C@H]2[C@@H]3CCC4=CC(=O)C=C[C@]4(C)[C@H]3[C@@H](O)C[C@@]21C,x,7
C/C(=C\C(=O)c1ccccc1)Nc1ccc2c(c1)OCO2,x,30*

# Assay outcomes (PubChem)
